Among all 650,000 compounds or so, about 6,800 (1%) were called active. The full list was thinned out, with actives kept by preference. Values without a mark were called inactive. No stated cut-off is given here; in the data, active means activation above about 4.9%; inactive means the rest.
Target: G-protein coupled receptor 151 (Homo sapiens) (UniProt Q8TDV0)
Test: activates the human receptor GPR151, primary screen, cell-based, PathHunter beta-arrestin, luminescence (AID 1508602);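 further: 0% = median of compound wells and 100% = cells with positive control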
Details: PathHunter beta-arrestin GPR151 cells, at 11.2 µM, hits give high values

Chain of G-protein coupled receptor 151 (Homo sapiens) (Q8TDV0 whole entry, looked up): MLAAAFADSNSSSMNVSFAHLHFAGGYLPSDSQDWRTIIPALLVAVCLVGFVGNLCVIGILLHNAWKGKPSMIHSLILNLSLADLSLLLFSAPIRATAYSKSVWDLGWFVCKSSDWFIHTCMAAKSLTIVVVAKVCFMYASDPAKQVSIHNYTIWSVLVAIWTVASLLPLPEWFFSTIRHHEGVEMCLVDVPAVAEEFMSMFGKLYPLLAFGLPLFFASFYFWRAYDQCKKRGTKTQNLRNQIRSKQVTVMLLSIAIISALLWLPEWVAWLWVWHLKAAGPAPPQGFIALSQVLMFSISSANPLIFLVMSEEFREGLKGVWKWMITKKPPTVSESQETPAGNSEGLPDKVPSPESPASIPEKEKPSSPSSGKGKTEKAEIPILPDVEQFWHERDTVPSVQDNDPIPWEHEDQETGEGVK

Question: `O=C(CCS(=O)(=O)c1cccc2nsnc12)N1CCCCCC1` was tested. Which activation did it give?
Answer: -0.702%

Question: Which activation does the source give for `O=C(Cn1nc(-c2ccc3c(c2)OCCO3)ccc1=O)Nc1cccc(C(=O)NC2CC2)c1` here?
Answer: 0.799%

Question: How did the activation turn out when `Cc1ccc(-c2noc(CNC(=O)c3cc(C)ccc3C)n2)cc1` was run?
Answer: 0.749%

Question: With `Cc1ccc(S(=O)(=O)N/N=C/c2c[nH]c3ccc(Br)cc23)cc1` as the compound, how does the activation read?
Answer: 0.63%

Question: `CC(=O)c1c(C)[nH]c(C(=O)N2CCN(c3ccc(Cl)cc3)CC2)c1C` was tested. Which activation did it give?
Answer: 5.19% (active)

Question: `CCOC(=O)N1CCc2c(sc(NC(=O)CCSc3ccccc3)c2C#N)C1` was tested. Which activation did it give?
Answer: 0.685%

Question: With `CCOC(=O)C1=CN(c2ccc(C)cc2)C=C(C(=O)OCC)C1c1ccc(Cl)c(Cl)c1` as the compound, how does the activation read?
Answer: 1.19%

Question: Which activation does the source give for `CC(C)(C)C1CCC(=NNC(=O)C(=O)NCCc2ccccc2)CC1` (centres undefined) here?
Answer: 6.69% (active)

Question: How did the activation turn out when `Cc1cccc(NC(=O)CSc2ncn[nH]2)c1` was run?
Answer: -0.535%

Question: Which activation does the source give for `CCOC(=O)c1ccc(NC(=O)c2nn(Cc3ccccc3)c(=O)c3ccccc23)cc1` here?
Answer: -0.0773%

Question: With `O=C(Nc1ccc(-c2nnc3n2CCCCC3)cc1)c1ccc(Br)o1` as the compound, how does the activation read?
Answer: -0.517%

Question: `C=CCc1cccc(/C=N/NC(=O)CCC(=O)Nc2ccc(Br)cc2)c1O` was tested. Which activation did it give?
Answer: 7.12% (active)

Question: With `O=C(c1cc(COc2ccc3ncccc3c2)on1)N1C[C@@H]2CCC[C@H]1C2` as the compound, how does the activation read?
Answer: 0.767%

Question: Which activation does the source give for `Cc1ccc(C(C)(C)C)c(OCCN2CCNCC2)c1` here?
Answer: 0.932%

Question: `COc1ccccc1C(=O)N/C(=C/c1ccc2c(c1)OCO2)C(=O)N1CCCCC1` was tested. Which activation did it give?
Answer: 0.0614%

Question: Which activation does the source give for `CN(CC(COc1cccc2ccccc12)OC(=O)c1ccc(Cl)cc1Cl)C1=NS(=O)(=O)c2ccccc21` (centres undefined) here?
Answer: 0.501%

Question: With `Cc1csc(COc2ccc(C(=O)NCc3cccs3)cc2)n1` as the compound, how does the activation read?
Answer: -2.02%

Question: How did the activation turn out when `O=[N+]([O-])c1ccc(OCc2nnc(SCCN3CCOCC3)n2-c2ccccc2)cc1` was run?
Answer: 0.574%

Question: `CCOc1ccccc1CNCC(C)O` (centres undefined) was tested. Which activation did it give?
Answer: -1.22%

Question: `Cc1[nH][nH]c(=O)c1C(c1ccc(-c2ccc(Cl)cc2)o1)c1c(C)[nH][nH]c1=O` was tested. Which activation did it give?
Answer: 0.733%

Question: `O=C(NCc1ccc2c(c1)OCO2)c1ccc(I)cc1` was tested. Which activation did it give?
Answer: -1.11%

Question: Which activation does the source give for `Cc1ccc(-n2[nH]c(C)c(C=Nc3ccc(N=Cc4c(C)[nH]n(-c5ccc(C)c(C)c5)c4=O)cc3)c2=O)cc1C` here?
Answer: 1.34%

Question: With `C=CCN(c1ccc(C(=O)Nc2ccc(OCc3ccccc3)cc2)cc1)S(C)(=O)=O` as the compound, how does the activation read?
Answer: 5% (active)

Question: For `Cc1ccc(C2=NC(c3ccc(F)cc3)NC(c3cc(Cl)ccc3O)C2)cc1` (centres undefined), which activation is on record?
Answer: 1.41%

Question: How did the activation turn out when `CCOc1ccc(C(=O)Nc2nnc(CC)s2)cc1[N+](=O)[O-]` was run?
Answer: 7.7% (active)

Question: `CCCCCC(=O)N/N=C(\C)c1ccc(O)cc1` was tested. Which activation did it give?
Answer: -1.26%

Question: Which activation does the source give for `CC(=O)Nc1ccc2c(c1)CN(Cc1ccccc1)CO2` here?
Answer: 1.47%

Question: How did the activation turn out when `C=CCN1C(=O)CC(C(=O)OC)C12CCN(C1CCN(C(=O)OCC)CC1)CC2` (centres undefined) was run?
Answer: 12.8% (active)

Question: `COCCN1C(=O)CC(CC(=O)NCc2nc3ccccc3[nH]2)(c2ccccc2C)C1=O` (centres undefined) was tested. Which activation did it give?
Answer: 6.75% (active)

Question: With `O=[N+]([O-])c1ccccc1S(=O)(=O)NCCSCc1ccc(Cl)cc1` as the compound, how does the activation read?
Answer: -0.348%

Question: For `Cc1cc(C)cc(NC(=O)NC2CCN(CC(=O)Nc3cccc(Cl)c3C)CC2)c1`, which activation is on record?
Answer: 0.14%

Question: With `CCCN1CCC(N2CCN(c3cccc(Cl)c3)CC2)CC1` as the compound, how does the activation read?
Answer: -0.685%

Question: For `Cc1nc2ccccc2c(=O)n1-c1ccc(OC(F)(F)C(F)F)cc1`, which activation is on record?
Answer: -0.339%

Question: How did the activation turn out when `Nc1nc(NC(=O)/C=C/c2ccc(Cl)cc2)nn1-c1ccccc1` was run?
Answer: 0.321%

Question: `COc1ccc(C(=O)N2CCCN(c3nc4cc(C)c(C)cc4cc3C#N)CC2)cc1OC` was tested. Which activation did it give?
Answer: 2.69%

Question: Which activation does the source give for `O=C(Nc1ccccc1)c1cnc(NCCN2CCOCC2)s1` here?
Answer: -2.52%

Question: Which activation does the source give for `COCCNC(=O)CCCNC(=O)Cn1cnc2sc(C)c(C)c2c1=O` here?
Answer: 1.23%

Question: With `COc1ccc(OC)c(CNC(=O)c2cc3c(C)nc4ccccc4c3o2)c1` as the compound, how does the activation read?
Answer: 0.296%

Question: With `O=C(Cn1c(NCCCO)nc2ccccc21)c1ccccc1` as the compound, how does the activation read?
Answer: -1.59%

Question: Which activation does the source give for `CCOC(=O)c1ccc(-n2c(C)c(C)n3c4c(=O)n(CC)c(=O)n(C)c4nc23)cc1` here?
Answer: 1.57%

Question: How did the activation turn out when `Cc1[nH]c2ccccc2c1C(=O)CN1CCN(c2ccccc2)CC1` was run?
Answer: -0.808%

Question: For `NS(=O)(=O)c1cccc(S(=O)(=O)c2ccc(Br)cc2)c1`, which activation is on record?
Answer: 1.39%

Question: For `CCc1ccc(N2N=C(C)/C(=C/c3ccc(-c4ccc(S(N)(=O)=O)cc4)o3)C2=O)cc1`, which activation is on record?
Answer: -0.641%

Question: `NC(=O)C12CC3CC(CC(C3)C1)C2` was tested. Which activation did it give?
Answer: -0.0547%

Question: Which activation does the source give for `Cc1ccc(-c2nc3ccc(C(=O)NCCC4=CCCCC4)cc3nc2-c2ccc(C)cc2)cc1` here?
Answer: 4.13%

Question: Which activation does the source give for `Cc1ccc(Cn2c(=S)[nH]c3ccc(Cl)cc3c2=O)cc1` here?
Answer: 0.529%

Question: Which activation does the source give for `CC1(C)Oc2ccc(C(=O)N3CCOCC3)cc2N(CC(=O)Nc2ccccc2)C1=O` here?
Answer: -0.343%

Question: `COc1cc(NC(=O)C2CC(c3ccccc3O)=NO2)c(OC)cc1Cl` (centres undefined) was tested. Which activation did it give?
Answer: 5.74% (active)

Question: How did the activation turn out when `Cc1cc(N2CCCC2)nc(N2CCN(C(=O)c3ccccc3Cl)CC2)n1` was run?
Answer: 0.558%

Question: How did the activation turn out when `CCOc1cc(C2C3=C(CCCC3=O)NC3=C2C(=O)CCC3)cc(Br)c1OCC` was run?
Answer: 5.4% (active)

Question: How did the activation turn out when `COCc1c(C(=O)N/N=C/c2cccc(F)c2)nnn1-c1nonc1N` was run?
Answer: -0.56%

Question: How did the activation turn out when `COc1cccc(-c2nnc(SCC(=O)NCc3ccccc3)o2)c1` was run?
Answer: -0.0263%

Question: How did the activation turn out when `O=C(Nc1ccccc1)/C(=C\c1ccco1)NC(=O)c1cccc(Cl)c1` was run?
Answer: 0.512%

Question: For `CN1C(=O)c2ccc(N3C(=O)c4cccc([N+](=O)[O-])c4C3=O)cc2C1=O`, which activation is on record?
Answer: 5.16% (active)

Question: `CCOc1cccc(NC(=O)Cn2nc(-c3ccc4c(c3)OCCO4)ccc2=O)c1` was tested. Which activation did it give?
Answer: 8% (active)

Question: Which activation does the source give for `Cc1nn(CC(=O)N(CC2CCCO2)C2CCS(=O)(=O)C2)c(C)c1[N+](=O)[O-]` (centres undefined) here?
Answer: 0.461%

Question: With `O=C1c2cccc([N+](=O)[O-])c2C(=O)N1c1ccc2ccccc2c1` as the compound, how does the activation read?
Answer: 0.404%

Question: Which activation does the source give for `COC(=O)c1ccc(Nc2nc3c(s2)CCc2ccccc2-3)cc1` here?
Answer: 1.88%

Question: `CCCCc1ccc(N=Cc2nc(-c3cccc4ccccc34)oc2O)cc1` was tested. Which activation did it give?
Answer: 7.67% (active)

Question: Which activation does the source give for `COCCNc1nc2nonc2nc1N(C)Cc1ccc(C)cc1` here?
Answer: -1.03%

Question: How did the activation turn out when `CC1(C(=O)Nc2cccc(C(F)(F)F)c2)CC2c3ccccc3C1c1ccccc12` (centres undefined) was run?
Answer: 6.33% (active)

Question: For `COc1ccc(/C=C/C(=O)NCCSc2ccccn2)cc1`, which activation is on record?
Answer: -0.668%

Question: `Cc1ccc(CN2CCOCC2)c(C)c1` was tested. Which activation did it give?
Answer: 0.704%

Question: For `COc1ccc(N/C=C(/C#N)c2nc(-c3ccc(F)cc3)cs2)c(OC)c1`, which activation is on record?
Answer: 1.79%

Question: Which activation does the source give for `COc1ccc(NC(=O)CN(c2cc(OC)ccc2OC)S(C)(=O)=O)c(OC)c1` here?
Answer: 0.777%

Question: Which activation does the source give for `COC(=O)CCC(=O)Nc1ccc(S(=O)(=O)N2CCOCC2)cc1` here?
Answer: -0.0636%

Question: With `CCCS(=O)(=O)N1CCN=C1SCc1cccc(Cl)c1` as the compound, how does the activation read?
Answer: -1.49%

Question: For `COc1cccc(-c2nnc(N)s2)c1`, which activation is on record?
Answer: -0.725%

Question: How did the activation turn out when `COc1ccc(CCNc2cc(C)nc(NCc3ccc4c(c3)OCO4)n2)cc1` was run?
Answer: -0.591%

Question: `O=C(Cc1ccc(Cl)cc1)NCc1nnnn1C1CCCCC1` was tested. Which activation did it give?
Answer: -1.64%

Question: Which activation does the source give for `Cc1cc(N2CCOCC2)ccc1/C=C1\C(=O)NC(=S)N(c2ccccc2)C1=O` here?
Answer: 0.368%

Question: How did the activation turn out when `COCC(=O)Nc1c(I)c(C(=O)NCC(O)CO)c(I)c(C(=O)N(C)CC(O)CO)c1I` (centres undefined) was run?
Answer: 6.28% (active)

Question: `Cc1ccc(C(=O)Nc2ccc(N(C)C)cc2)cc1C` was tested. Which activation did it give?
Answer: -2.22%

Question: Which activation does the source give for `COc1ccccc1-c1cc(N)n(S(=O)(=O)c2ccccc2)n1` here?
Answer: -0.0893%

Question: Which activation does the source give for `Cc1nc(SCC(=O)Nc2cccc3ccccc23)n[nH]1` here?
Answer: -0.295%

Question: How did the activation turn out when `O=C(Nc1ccccc1)NC1(C(=O)Nc2ccc(F)cc2F)CCCCC1` was run?
Answer: 0.408%

Question: With `CCOC(=O)C1=C(C)OC(N)=C(C#N)C1c1ccc2c(c1)OCO2` (centres undefined) as the compound, how does the activation read?
Answer: 0.198%

Question: With `Cc1ccc(C(=O)Oc2ccccc2/C=N/N=C2\NC(=O)C(CC(=O)O)S2)cc1` (centres undefined) as the compound, how does the activation read?
Answer: 7.49% (active)

Question: How did the activation turn out when `CCOc1cccc(CN2CCOc3ccc(CN4CCNC(=O)C4CC)cc3C2)c1` (centres undefined) was run?
Answer: -1.24%

Question: `COc1ccc(CC2(CCC(=O)NCCCn3ccnc3)CCC(=O)N2)c(F)c1` (centres undefined) was tested. Which activation did it give?
Answer: -0.719%

Question: How did the activation turn out when `CC(NC(=O)Nc1ccc(Br)cc1Br)(C(F)(F)F)C(F)(F)F` was run?
Answer: -0.154%

Question: With `Cc1c2cnn(-c3ccccc3)c(=O)c2c(C)n1CCCC(=O)N1CCN(C)CC1` as the compound, how does the activation read?
Answer: 0.178%

Question: `COc1cccc(C(=O)COC(=O)c2c3c(nc4ccccc24)CCCC3)c1` was tested. Which activation did it give?
Answer: 1.21%

Question: How did the activation turn out when `COCCNC(=O)c1cn(C[C@H]2CCCN(C(=O)c3conc3C)C2)nn1` was run?
Answer: 1.06%

Question: With `Cc1ccc(C)n1-c1ccc(C(=O)NCC(c2ccco2)N(C)C)cc1` (centres undefined) as the compound, how does the activation read?
Answer: 0.754%

Question: `CCOC(=O)c1cc2c(C)n(Cc3ccccc3)c(C)c2cc(C(=O)OCC)c1=O` was tested. Which activation did it give?
Answer: -0.0778%

Question: `COc1ccc(OC)c(NC(=O)Cn2c(=O)n(Cc3ccccc3)c(=O)c3ccccc32)c1` was tested. Which activation did it give?
Answer: -0.558%

Question: With `COc1ccc2c(c1)C(Cc1csc(C)n1)(c1ccc(F)cc1)C(=O)N2` (centres undefined) as the compound, how does the activation read?
Answer: 0.748%

Question: For `Cn1ncc2c(NNC(=O)c3ccc(C(C)(C)C)cc3)ncnc21`, which activation is on record?
Answer: 1.02%

Question: `COc1ccc(Cn2ccnc2SCC(=O)NCc2ccco2)cc1` was tested. Which activation did it give?
Answer: 0.251%

Question: For `CCc1ccc(N2N=C(C)/C(=C\c3ccc(-c4ccc5c(c4)C(=O)NC5=O)o3)C2=O)cc1`, which activation is on record?
Answer: 6.36% (active)

Question: Which activation does the source give for `O=C(NCCCN=C1NS(=O)(=O)c2ccccc21)c1ccc(Cl)c(Cl)c1` here?
Answer: -0.637%

Question: `COCCNCCOc1ccc(C(C)(C)C)cc1` was tested. Which activation did it give?
Answer: 8.42% (active)

Question: Which activation does the source give for `O=C(N/N=C/c1cccc(Cl)c1Cl)c1cccs1` here?
Answer: 10.6% (active)

Reference: PubChem BioAssay AID1508602 (The Scripps Research Institute Molecular Screening Center, 2020)
